# Only some compounds are listed: those with a hit (about 2.1% of all), similar ones and a draw of the others.
# FUS suppressor: suppressors of FUS proteinopathy in yeast | S. cerevisiae FUS-expressing, growth rescue, OD600, 24 h | Potency, µM (doses to about 76.6 µM), hits mostly activators | 0.24% of 390,000 active | AID 1347120;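 also: plate controls were DMSO vehicle for no effect and reference control for full effect; nearly all actives have a fitted effect of over 55% in size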
#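 Yeast expressing FUS under galactose induction, OD 0.005 in 2% galactose medium; compounds in a dilution series, 24 h at 30C. Growth rescue by absorbance at 600 nm; CP55940 positive control, DMSO negative.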
# Abeta rescue: compounds reversing amyloid beta toxicity in yeast | yeast expressing A-beta42, growth rescue, OD600, 48 h; response scale: 0% DMSO, 100% iron-clioquinol control | Potency, µM (series often up to 46.1 µM), actives largely listed as activators | 0.063% of 410,000 active | AID 1347071; also: nearly all actives have a fitted effect of over 55% in size
#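 Yeast A-beta toxicity model in growth medium with pinned compounds, 48 h at 30 C; growth read as absorbance at 600 nm. Normalized to FeCl3/clioquinol equimolar mix (positive) and DMSO (negative).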
# aSyn yeast inh: alpha-synuclein toxicity inhibition in yeast; Yeast expressing alpha-synuclein, growth rescue, BacTiter-Glo, 24 h; Potency, µM (top dose mostly 46.1 µM), for the others: at the top dose growth rescue (activation), most hits filed as activators; 0.14% of 370,000 active; AID 652106; also: % of control where 0% means no effect; nearly all actives have a fitted effect of over 65% in size
#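 Screening used galactose-induced yeast with toxic alpha-synuclein levels, exposed to compound for 24 hr at 30 deg C. Cell growth, read with BacTiter-Glo luminescence, gave the measured signal.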
# TDP-43 yeast inh: inhibitors of TDP-43 toxicity in yeast; TDP-43 expressing yeast growth rescue, BacTiter-Glo, 24 h; Potency, µM (top dose mostly 46.1 µM), for inactives: at the highest dose growth rescue (activation), hits mostly activators; 1.8% of 410,000 active; also: % of control where 0% means no effect; nearly all actives have a fitted effect of over 50% in size
#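 Yeast expressing TDP-43 (pregrown in raffinose, seeded at OD600=0.02 in galactose medium) exposed to compounds 24 hr at 30 deg C. Growth read by BacTiter-Glo luminescence; rescue of toxicity appears as increased signal.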
# * marks the source's active call; other numbers are inactive results; i = inactive; ? = inconclusive; . = not tested or not shown; [ ] = remark or other dose. Calls follow the shape of the dose curve; as a rule, active = well fitted curve in the direction sought with a large enough effect; inconclusive = small, poorly fitted or top-dose-only effect, or another doubt; inactive = no such curve, though single readings can be large; an effect the other way counts as inactive or inconclusive. Potency is read from the fitted curve at half-maximal effect.
SMILES,FUS suppressor,Abeta rescue,aSyn yeast inh,TDP-43 yeast inh
Cc1nc(NCCc2ccccc2)c2oc3ccccc3c2n1,i,i,-16%,11µM*
COc1ccc(-c2csc(C(C)(O)c3ccncc3)n2)cc1OC (stereo not given),i,i,-11%,14%
CCCCn1nnnc1C(c1ccccc1)N1CCN(c2ccc(F)cc2)CC1 (stereo not given),i,i,14%,28µM*
Cc1ccc(/C=N\NC(=O)CN2CCN(S(=O)(=O)c3ccc(Br)cc3)CC2)s1,i,.,.,.
Clc1ccc(-c2csc3ncnc(Sc4nnnn4-c4ccccc4)c23)cc1,.,.,-14%,.
Clc1ccc(COn2c(-c3ccccc3)nc3ccccc32)cc1,i,i,-19%,18µM*
O=C1Nc2ccc(I)cc2/C1=C/c1cc(Br)c(O)c(Br)c1,.,.,25%,.
COc1ccc(-c2nnc(SC(C)C(=O)O)o2)cc1 (stereo not given),i,i,3%,2%
N#Cc1cccc(NC(=O)O[C@@H]2CC[C@@]34CCCN3C(=O)CCC[C@H]4C2)c1,i,.,.,.
Cc1ccc(NC(=O)C(C)OC(=O)c2ccc(NC(=O)CC#N)cc2)cc1S(=O)(=O)N1CCOCC1 (stereo not given),14µM*,i,-3%,-3%
O=C(c1ccc(Cl)c([N+](=O)[O-])c1)N1CCN(c2ccccn2)CC1,.,i,7%,5%
Cc1c[nH]c2cccc(-c3cccc4ccccc34)c12,i,.,.,.
Fc1ccccc1Nc1ncnc2c1nnn2Cc1ccccc1,i,?,0%,11µM*
Cc1cccc(Nc2nc(N3CCOCC3)nc(N3CCOCC3)n2)c1,i,i,1%,?
COCCCn1c(-c2ccco2)nc2ccccc2c1=O,i,i,-18%,18%
CC(=O)c1cc(C(=O)c2ccccc2)sc1Nc1ccccc1,i,i,9%,35µM*
Cc1c(C(=O)O)oc2c1-c1nn(Cc3ccccc3Cl)cc1CC2,i,i,.,16µM*
O=C1N[C@@H](Cc2ccccc2)COC(=O)[C@H](Cc2ccc(F)cc2)CC/C=C/C[C@@H]1CC(=O)N(CCO)Cc1ccccc1,?,i,2%,0%
CCOCc1cc(CN2CCN(c3cccc(C(F)(F)F)c3)CC2)c(O)c2ncccc12,i,i,.,25µM*
CCc1ccccc1NC(=O)Cn1ccn(-c2cc(C)cc(C)c2)c(=O)c1=O,i,i,.,2%
O=C(Nc1nnc(-c2ccc3c(c2)CCCC3)o1)c1ccccc1,i,?,?,5µM*
CCOC(=O)C1CCCN(C(=O)c2sc3nc(-c4ccc(OC)cc4)cn3c2C)C1 (stereo not given),?,i,.,11µM*
O=c1[nH]c2cc3c(cc2cc1C(c1nnnn1Cc1ccccc1)N1CCCCCC1)OCCO3 (stereo not given),i,i,8%,-8%
COc1ccccc1C(=O)N1CCN(c2cccc(C(F)(F)F)c2)CC1,i,i,3%,14µM*
O=C(Nc1cccc(C(=O)OCc2cc(=O)n3c4c(sc3n2)CCCC4)c1)c1cccc(F)c1,?,i,.,11%
SMILES,FUS suppressor,Abeta rescue,aSyn yeast inh,TDP-43 yeast inh
CCOC(=O)N(O)c1ccc(C=Cc2ccccc2)cc1,.,i,-2%,14µM*
CCOc1cccc(C(=O)Nc2ccc(N3CCCC3)cc2)c1,i,i,-4%,1%[1.82 µM]
COc1ccc(/C(N)=N/OC(=O)c2ccco2)cc1,i,i,-17%,18µM*
CCOC(=O)c1sc(Nc2nc3c(OC)cccc3s2)cc1C,?,i,0%,22µM*
COc1cccc(N(C)C(=O)[C@@H](C2CC2)[C@@H](O)c2ccc3ccccc3c2)c1,i,.,.,.
Cc1nc(CS(=O)(=O)c2ccc(Cl)cc2)cc(Sc2ccc(Cl)cc2)n1,i,i,4%,28µM*
Cc1ccc(-c2cc(C(=O)NN=Cc3ccc(-c4ccccc4)cc3)[nH]n2)cc1,i,.,.,.
COc1ccccc1CNC(=O)N1CCN(Cc2nc3ccccc3c(=O)[nH]2)CC1,i,.,.,.
